Consider 36 compounds from PubChem BioAssay (NCATS).

Inconclusive results are not listed. Entries that show only a call come without a potency. The source made the active and inactive calls. The call rests on the fitted dose curve; in most records, active means well fitted curve in the direction sought with a large enough effect; inconclusive means small, poorly fitted or top-dose-only effect, or another doubt; inactive means no such curve, though single readings can be large; an effect the other way counts as inactive or inconclusive.

The nature of experiment [1]: qHTS to identify inhibitors of the type 1 interferon - major histocompatibility complex class I in skeletal muscle: primary screen against the NCATS Pharmaceutical Collection (AID 1347407).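 Further: luminescence of HiBiT knocked into endogenous HLA-B as interferon-induced MHC class I level.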 In a few lines:
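A qHTS format is used: 8-point, 1:5 compound series with 46 uM top final concentration, applied alongside 4 ng/ml IFN-beta to HLA-B*08:01-HiBiT knock-in myoblasts. Luminescence is measured after 24 h treatment.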
A general note: In qHTS, concentration-response curves come from the screen itself.

Experiment [2] concerns the target Protein phosphatase 1D (Homo sapiens) (UniProt O15297). Kind of experiment: Rhodamine-PBP qHTS Assay for Modulators of WT P53-Induced Phosphatase 1 (WIP1) (AID 1347425). In a few lines: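 WIP1 (5 nM final) was preincubated with compound for 1 hour at room temperature. It then dephosphorylated 10 uM VEPPL-pS-QETFS peptide in Tris-HCl pH 7.5 with 30 mM MgCl2. Released Pi was detected by 10 uM Rh-PBP fluorescence (ex 525/em 598 nm) read at 1-min intervals for 11 min, as delta f1 - f0.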

Experiment [3] is described as follows: qHTS to identify inhibitors of the type 1 interferon - major histocompatibility complex class I in skeletal muscle: primary screen against the NCATS Mechanism Interrogation Plate v5.0 (MIPE) Libary (AID 1347411). Further: nearly all actives have a fitted effect of over 65% in size. Summed up:
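Immortalized human C25cl48 myoblasts with HiBit knocked into endogenous HLA-B*08:01 were stimulated with 4.0 ng/ml IFN-beta and exposed to compounds (11-point 1:3 titration, top 46 uM final) for 24 hrs at 37 C; HiBiT lytic luminescence measured.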

Experiment [4] concerns the target Protein phosphatase 1D (Homo sapiens) (UniProt O15297). Kind of experiment: RapidFire Mass Spectrometry qHTS Assay for Modulators of WT P53-Induced Phosphatase 1 (WIP1) (AID 1347424).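 Further: amount of dephosphorylated VEPPL-S-QETFS peptide product formed by WIP1.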 Further: potency means the concentration at half of the fitted maximal effect. In a few lines: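 10 nM WIP1 + cpd, 1 h RT; + 2 uM VEPPL-pS-QETFS, 5 min RT; stop 0.5% formic acid; labelled product standard 1 uM; RapidFire MS. Buffer 50 mM Tris pH 7.5, 30 mM MgCl2, 1 mM TCEP.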

A short description of experiment [5]: qHTS for inhibitors of adenylyl cyclases using a fission yeast platform: a pilot screen against the NCATS LOPAC library (AID 1347410). Summed up: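 Inhibition of GNAS-stimulated AC9 activity in S. pombe was inferred from derepression of a PKA-repressed fbp1-GFP reporter, measured as cytometric fluorescence after 18 h at 30C with compounds at up to 57 µM.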
A short description of experiment [6]: Validation qHTS assay for inhibitors of Activation Induced Cytidine Deaminase (AID): UDG Counterscreen signal (AID 1347427). In a few lines:
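Counterscreen read of UDG activity (2 U/mL, 4/3x) in the FRET deamination format with AID (1 uM, 4/3x), DJC20/DJC23 substrates (250 nM, 4x), 4 h at room temperature. NaOH stop, fluorescence at 560 ex/665 em.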

The target in experiment [7] is Single-stranded DNA cytosine deaminase (Homo sapiens) (UniProt Q9GZX7). The experiment is described as follows: Validation qHTS assay for inhibitors of Activation Induced Cytidine Deaminase (AID): AID signal (AID 1347429). In a few lines: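 AID and UDG were combined and compounds added at final up to 114 uM, then DJC20/DJC23 FRET substrate was added for 4 hr at room temperature. NaOH was then added for 30 min before fluorescence was read at 540/590 nm.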
Single-stranded DNA cytosine deaminase (Homo sapiens), sequence (Q9GZX7 whole entry, looked up): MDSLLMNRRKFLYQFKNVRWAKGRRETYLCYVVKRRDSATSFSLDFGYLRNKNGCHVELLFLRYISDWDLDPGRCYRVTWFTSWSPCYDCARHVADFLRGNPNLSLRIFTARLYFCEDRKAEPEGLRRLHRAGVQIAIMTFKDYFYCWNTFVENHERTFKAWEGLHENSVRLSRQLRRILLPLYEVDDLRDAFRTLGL

Protein phosphatase 1D (Homo sapiens), sequence (O15297 whole entry, looked up): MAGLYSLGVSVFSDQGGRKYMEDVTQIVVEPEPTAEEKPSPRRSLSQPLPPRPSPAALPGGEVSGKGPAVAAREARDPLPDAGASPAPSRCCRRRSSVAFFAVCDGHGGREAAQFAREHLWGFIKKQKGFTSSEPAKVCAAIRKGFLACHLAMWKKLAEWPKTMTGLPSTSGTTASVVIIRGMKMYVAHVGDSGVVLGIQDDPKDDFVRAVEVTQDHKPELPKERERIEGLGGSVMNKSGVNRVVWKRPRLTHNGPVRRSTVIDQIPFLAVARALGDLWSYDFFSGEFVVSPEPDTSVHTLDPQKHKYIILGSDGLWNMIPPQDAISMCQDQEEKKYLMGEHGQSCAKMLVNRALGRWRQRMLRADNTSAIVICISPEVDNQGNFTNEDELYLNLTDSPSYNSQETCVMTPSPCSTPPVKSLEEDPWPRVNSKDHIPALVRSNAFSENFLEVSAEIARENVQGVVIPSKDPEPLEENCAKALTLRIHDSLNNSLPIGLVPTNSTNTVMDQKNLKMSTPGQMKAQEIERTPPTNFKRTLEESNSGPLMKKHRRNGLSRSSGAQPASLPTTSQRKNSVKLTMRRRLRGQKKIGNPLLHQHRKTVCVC

`CCC(=O)c1c(O)cc(O)cc1O`: the Potency entry in experiment [1] was “inactive”. Moreover, the compound was called inactive in experiment [2].
Turning to `Cc1cccn2c(=O)c(-c3nnn[nH]3)cnc12`, in experiment [1], the Potency entry was “inactive”. In addition, in experiment [2], the compound was called inactive.
`C[C@]12C=CC(=O)C=C1CC[C@@H]1[C@@H]2[C@@H](O)C[C@@]2(C)[C@H]1CC[C@]2(O)C(=O)CO`: the Potency entry in experiment [3] and in experiment [4] was “inactive” each time. In addition, the call in experiment [2] was inactive.
For the compound `C[C@@H](CN(C)C)CN1c2ccccc2Sc2ccccc21`, the Potency entry in experiment [1] is “inactive”. Further, the outcome in experiment [2] was inactive.
Take `CCN1CCN(c2cc3c(cc2F)c(=O)c(C(=O)O)cn3C2CC2)CC1`: in experiment [4], the Potency entry was “inactive”. Moreover, the outcome in experiment [2] was inactive.
Regarding `CCOC(=O)/C=C(C)/C=C/C=C(C)/C=C/c1c(C)cc(OC)c(C)c1C`, in experiment [1], the Potency entry is “inactive”. Moreover, the outcome in experiment [2] was inactive.
For the compound `COc1ccc(/C=C/C(=O)c2ccc(OC)cc2OC)cc1`, the Potency entry in experiment [4] was “inactive”. In addition, the compound was called inactive in experiment [2].
For the compound `CC(=O)OCC(=O)[C@@]12N=C(C)O[C@@H]1C[C@H]1[C@@H]3CCC4=CC(=O)C=C[C@]4(C)[C@H]3[C@@H](O)C[C@@]12C`, the Potency entry in experiment [3] and in experiment [4] was “inactive” each time. The outcome in experiment [2] was inactive.
Regarding `OC(CCN1CCCCC1)(c1ccccc1)c1ccccc1`, the Potency entry in experiment [1] is “inactive”. Besides, the compound was called inactive in experiment [2].
On to `COc1cc2c(cc1O)CC[C@@H]1[C@@H]2CC[C@]2(C)[C@@H](O)CC[C@@H]12`, for which the outcome in experiment [5] and in experiment [6] was inactive. Also, the Potency result in experiment [7] is “inactive”.
For `CNCC[C@@H](Oc1ccccc1C)c1ccccc1`, the Potency entry in experiment [1] is “inactive”. Moreover, in experiment [2], the call was inactive.
`Oc1c(Cl)cc(Cl)cc1Sc1cc(Cl)cc(Cl)c1O`: the Potency in experiment [4] was 12.6 µM (active).
For the compound `CC(C)C[C@H]1C(=O)N2CCC[C@H]2[C@]2(O)O[C@](NC(=O)[C@@H]3C=C4c5cccc6[nH]c(Br)c(c56)C[C@H]4N(C)C3)(C(C)C)C(=O)N12`, the call in experiment [5] and in experiment [6] was inactive. Besides, the Potency result in experiment [7] is “inactive”.
As for `C[C@H](CCC(=O)O)[C@H]1CC[C@H]2[C@@H]3C(=O)C[C@@H]4CC(=O)CC[C@]4(C)[C@H]3CC(=O)[C@]12C`, in experiment [1], the Potency entry is “inactive”. In addition, in experiment [2], the outcome was inactive.
Take `CN(C)/N=N/c1nc[nH]c1C(N)=O`: the Potency result in experiment [1] was “inactive”. The result in experiment [2] was inactive.
As to `COc1ccc(CCN2CCC(Nc3nc4ccccc4n3Cc3ccc(F)cc3)CC2)cc1`, the Potency entry in experiment [4] was “inactive”. Besides, the compound was called inactive in experiment [2].
As to `CC(=O)[C@H]1CC[C@H]2[C@@H]3C[C@H](C)C4=CC(=O)CC[C@]4(C)[C@H]3[C@@H](O)C[C@]12C`, the Potency result in experiment [1] was “inactive”. Also, the compound was called inactive in experiment [2].
`CCCCCCCCCCCCCCCCOP(=O)([O-])OCC[N+](C)(C)C`: in experiment [1], the Potency result was “inactive”. Further, the result in experiment [2] was inactive.
Regarding `Oc1ccc(Cl)cc1Sc1cc(Cl)ccc1O`, the Potency in experiment [4] is 31.6 µM (active).
Consider `O=C(Nc1ccc(Oc2ccc(Cl)cc2)c(Cl)c1)c1cc(I)cc(I)c1O`, for which the Potency entry in experiment [4] is “inactive”.
Consider `COc1cc2c(cc1OC)[C@@H]1CC(=O)[C@@H](CC(C)C)CN1CC2`, for which the Potency result in experiment [1] was “inactive”. Moreover, in experiment [2], the compound was classed as inactive.
For the compound `C#C[C@]1(O)CC[C@H]2[C@@H]3CCC4=CC(=O)CC[C@@H]4[C@H]3CC[C@@]21C`, the Potency entry in experiment [4] is “inactive”. Besides, the call in experiment [2] was inactive.
As to `CC(=O)OCC(=O)[C@@]12OC(C)(C)O[C@@H]1C[C@H]1[C@@H]3C[C@H](F)C4=CC(=O)C=C[C@]4(C)[C@@]3(F)[C@@H](O)C[C@@]12C`, the Potency result in experiment [3] and in experiment [4] was “inactive” in each case. For the same compound, the outcome in experiment [2] was inactive.
On to `CCCCCCCCCCCCCCCC[N+](C)(C)CCN(Cc1ccc(OC)cc1)c1ncccn1`, for which, in experiment [4], the Potency result is “inactive”. In addition, the call in experiment [2] was inactive.
For the compound `C[C@]12CC[C@@H]3c4ccc(O)cc4CC[C@H]3[C@@H]1CC[C@@H]2O`, the outcome in experiment [5] and in experiment [6] was inactive. Besides, the Potency entry in experiment [7] was “inactive”.
For `C[C@@H]1C(=O)NC2=Nc3cccc(Cl)c3CN21`, the compound was called inactive in experiment [5] and in experiment [6]. Further, in experiment [7], the Potency result is “inactive”.
Regarding `COc1ccc(CN2CCN(C(c3ccc(F)cc3)c3ccc(F)cc3)CC2)c(OC)c1OC`, the Potency result in experiment [4] is “inactive”. Besides, in experiment [2], the compound was called inactive.
Take `CCCCOc1cc(C(=O)NCCN(CC)CC)c2ccccc2n1`: the Potency result in experiment [1] was “inactive”. The compound was called inactive in experiment [2].
As for `NCCC(O)(P(=O)(O)O)P(=O)(O)O`, the Potency result in experiment [1] was “inactive”. Further, the result in experiment [2] was inactive.
Consider `CC1=C(C(=O)O)N2C(=O)[C@@H](NC(=O)[C@H](N)c3ccc(O)cc3)[C@H]2SC1`, for which the Potency result in experiment [1] is “inactive”. Also, in experiment [2], the outcome was inactive.
Regarding `CNCCC=C1c2ccccc2CCc2ccccc21`, the call in experiment [5] and in experiment [6] was inactive. Further, the Potency result in experiment [7] was “inactive”.
For `NC(=O)CC[C@@H]1NC(=O)[C@H](Cc2ccccc2)NC(=O)[C@H](Cc2ccc(O)cc2)NC(=O)CCSSC[C@@H](C(=O)N2CCC[C@H]2C(=O)N[C@@H](CCCN=C(N)N)C(=O)NCC(N)=O)NC(=O)[C@H](CC(N)=O)NC1=O`, the Potency entry in experiment [1] was “inactive”. Also, the compound was called inactive in experiment [2].
For the compound `CCOC(=O)OC(C)OC1=C(C(=O)Nc2ccccn2)N(C)S(=O)(=O)c2ccccc21` (configuration not stated), the Potency result in experiment [1] was “inactive”. Further, the compound was classed as inactive in experiment [2].
Take `Cc1c(C(C)C)c(=O)n(-c2ccccc2)n1C`: in experiment [1], the Potency result was “inactive”. In addition, in experiment [2], the call was inactive.
On to `COc1cc(/C=C/C(=O)O[C@H]2CC[C@]34C[C@]35CC[C@]3(C)[C@@H]([C@H](C)CCC=C(C)C)CC[C@@]3(C)[C@@H]5CC[C@H]4C2(C)C)ccc1O`, for which the Potency entry in experiment [1] is “inactive”. Besides, the outcome in experiment [2] was inactive.
For `NCCCC[C@H](N[C@@H](CCc1ccccc1)C(=O)O)C(=O)N1CCC[C@H]1C(=O)O`, the Potency entry in experiment [1] is “inactive”. For the same compound, in experiment [2], the result was inactive.
